For 40 sequences, PBM binding z-score results are on record in the supplement of paper PMC6555819.

In this assay the test system is VDR:RXRa (NR concentration 270 nM, RXRa partner concentration 90 nM). Nature of the assay: PBM binding z-score (relative to random genomic background probes); higher = stronger binding; sequences stand for … in GC…GCGATTGACAGCGTAGAATGAAGG
As to the method: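 Protein-binding microarray (Agilent 4x180K custom design, double-stranded 60-nt probes: 5' GC cap, 34-nt variable region, 24-nt constant primer region; full probe sequence given). Purified or IVT nuclear receptor:RXRα heterodimers (3:1 NR:RXRα, mostly 270:90 nM) or homodimers were incubated for 1 h in PBS with 2% milk and no ligand, then detected with Alexa488 antibodies. Fluorescence from o1-orientation probes (~5 replicates averaged) was converted to z-scores against 500 random hg19 background probes. Variable regions are seed direct-repeat (DR0–DR5) sites, all their single-nucleotide variants and half-site ablations.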
Consider TCTTGTAGATCAAAGGTTAAAAAAGCCGAAGCCT, for which the PBM binding z-score turned out to be 1.64.

With GCGACTGGGGCATCAGCAGGTCACCATAACTTAA, the PBM binding z-score stood at 1.75.

In turn, GATTGTAGATCAAGGTTAAGAAAGACTAAGCTAA came in with a PBM binding z-score of 0.0632.

AGAACGAGGGCACGCTGAGGTGATAGCAGAGTAG yielded a PBM binding z-score of 1.78.

As to GTACCAAGGTGAATAGGTCGTAGATGAGTAGGCG, the PBM binding z-score was determined as 0.667.

Sequence CCGAGTAAGTTATGGGGCATTCAGGCAACGGTGA displayed a PBM binding z-score of -0.346.

ATATGTAGGTTAAGGGTCATTCGGGTTGGTTCGC yielded a PBM binding z-score of 6.18.

In the case of TTACCAAGGTGAGCTGAGGTCGTTGTTCCAACTC, the PBM binding z-score was 4.15.

For the sequence CCGATTAGGTTATGGGGCATTCAGGCAACGGTGA, the PBM binding z-score is 0.0574.

Consider GCTGCTAGGTCAACTGATGGTCAGCTCAAGCTCG, for which the PBM binding z-score stood at 1.59.

The sequence ATATGTAGATTAGCTGGGGTCATTCAGACTAGGC gave a PBM binding z-score of 4.91.

The sequence TATACAGGGTCAAATGCCAGAGTACGAATGTCGA displayed a PBM binding z-score of 4.82.

The sequence AGTCAAAGTTCAGGACGAGGTAACGGAAAGCACG showed a PBM binding z-score of 2.86.

The sequence TGTCAAAGTTCAAAGGTAACGTCAGTATCCACAC gave a PBM binding z-score of 5.11.

GGAACGAGGGCATTCGAGTTGTTAGCATGGCGAT had a PBM binding z-score of 2.82.

On to ATCGAAAGTTCGAGGTGAGTATAGAGAAAGGGAA, for which the PBM binding z-score was 1.16.

On to AGTCAAAGTTCACTAGGTAACTTAAGATTCAGCT, for which the PBM binding z-score is 3.88.

For CCGACTGGGGCAAGGTTACCATTACGCACAGCCA, the PBM binding z-score was determined as 0.00135.

On to TCTTGTAGATCAATAGAGGTTACGAAAGTGCGCT, for which the PBM binding z-score worked out at 2.15.

For TGAATGAGGTAATAAGATCAGGGAACGTTGCAAA, the PBM binding z-score is -0.334.

ATCTCTAGGTAGCCAAGTTCAGTGAATGCCGAAC yielded a PBM binding z-score of 2.24.

With TAGCCTAGGTCATTGGGCCAGTTTAGTACGCATC, the PBM binding z-score was 2.37.

TGAATGAGGTTACAAGATCAGGGAACGTTGCAAA registered a PBM binding z-score of 0.984.

Turning to TATACAGGGTCAAAGGCCAGACTACGAATGTCGA, the PBM binding z-score was 4.68.

On to CCAAACAGGTGAGAAGGTAACTCAGCCTCGATTA, for which the PBM binding z-score is -0.0119.

TCATATAGGTTAATGCTAGGTGAAAGTCCGATCT: the PBM binding z-score amounted to 1.43.

As to ATATGTAGGTTAAGGGTCATACAGGTTGGTTCGC, the PBM binding z-score came out at 5.42.

TCTTGTAGATCAAGTAGGTTAAGAAAGCCTGAGT returned a PBM binding z-score of 0.698.

The sequence CCTATTAGTTGACCATAAGGGCGACCGAAGCTCG displayed a PBM binding z-score of 0.426.

With TCGAGTAGGTTAGCAATGGGGCATTCAGCTTTCT, the PBM binding z-score was -0.142.

Regarding CAAACTAGGTCACCGGAAGGTCTAAGTCCGCATG, the PBM binding z-score is 3.1.

On to TCTAGCAGGCCAGAGTGTCACTCAAGAGGTACGG, for which the PBM binding z-score was -0.00537.

Sequence ACTATTAGTTGACTTAGGGGAACCGATACGACGC showed a PBM binding z-score of 0.378.

Sequence GGAACGAGTGCAAAGTTGATAGCATCTGTCGACG had a PBM binding z-score of 1.49.

As for CAAACTCGGTCACCGGAAGGTCAAAGTCCGCATG, the PBM binding z-score was 4.77.

CGAACTAGGTCAAAACAGGACAGTGAAGGATGAT: the PBM binding z-score turned out to be 1.99.

In turn, CCAGACAGGTGAGAAGGTAACTCGGCCTCGATTA had a PBM binding z-score of -0.138.

For the sequence CCTAGTTGGTCAGGAGGTAACACACCGGATATGA, the PBM binding z-score was found to be 0.461.

Consider AGAATGAGGCTAAGATCAGGGAAACAGAATACAT, for which the PBM binding z-score was -0.231.

Sequence TAGCCTAGGTCTGATCGGGCCAGTATACGCTATA came in with a PBM binding z-score of -0.771.
